# Measurements reported in publication PMC11006913.
# Where a chain is given by its changes, count along the chain named.
# Experiments:
# Experiment in all cases: PBM; 200 nM protein, PBS
# Settings in all cases: dsDNA, one strand shown
# [1] = molecular target: HOXB4 (Homo sapiens, UniProt P17483 148-234)
# [2] = molecular target: T1, VENTX (Homo sapiens, UniProt O95231 78-163, R121Q)
# T1 sequence: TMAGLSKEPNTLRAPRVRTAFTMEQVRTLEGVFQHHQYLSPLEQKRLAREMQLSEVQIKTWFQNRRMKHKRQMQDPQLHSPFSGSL
# [3] = molecular target: HOXA4 (Homo sapiens, UniProt Q00056 201-287, W262R)
# [4] = molecular target: T2, VENTX (Homo sapiens, UniProt O95231 78-163)
# T2 sequence: T1 sequence with Q44R
# [5] = molecular target: HOXA7 (Homo sapiens, UniProt P31268 116-202)
# [6] = molecular target: T3, VENTX (Homo sapiens, UniProt O95231 78-163, Y115F)
# T3 sequence: T1 sequence with Y38F, Q44R
# [7] = molecular target: HOXB6 (Homo sapiens, UniProt P17509 132-218, K202E)
# [8] = molecular target: HOXA2 (Homo sapiens, UniProt O43364 129-215, R185T)
# [9] = molecular target: HOXA4 (Homo sapiens, UniProt Q00056 201-287, R217L)
# [10] = molecular target: HOXB4 (Homo sapiens, UniProt P17483 148-234, V174I)
# [11] = molecular target: HOXA2 (Homo sapiens, UniProt O43364 129-215, R185K)
# [12] = molecular target: HOXA4 (Homo sapiens, UniProt Q00056 201-287)
# [13] = molecular target: HOXC10 (Homo sapiens, UniProt Q9NYD6 254-340, K271E)
# [14] = molecular target: VAX1 (Homo sapiens, UniProt Q5SQQ9 86-172)
# [15] = molecular target: VAX1 (Homo sapiens, UniProt Q5SQQ9 86-172, T142I)
# [16] = molecular target: HOXA2 (Homo sapiens, UniProt O43364 129-215, Y150S)
# [17] = molecular target: HOXA7 (Homo sapiens, UniProt P31268 116-202, W177C)
# [18] = molecular target: HOXA4 (Homo sapiens, UniProt Q00056 201-287, W262F)
# [19] = molecular target: HOXA2 (Homo sapiens, UniProt O43364 129-215)
# [20] = molecular target: VAX1 (Homo sapiens, UniProt Q5SQQ9 86-172, K157R)
# [21] = molecular target: HOXB6 (Homo sapiens, UniProt P17509 132-218)
# [22] = molecular target: PRRX1 (Homo sapiens, UniProt P54821 80-166, F113S)
# [23] = molecular target: PRRX1 (Homo sapiens, UniProt P54821 80-166)
# [24] = molecular target: T4, PAX4 (Homo sapiens, UniProt O43316 9-242, R200K)
# T4 sequence: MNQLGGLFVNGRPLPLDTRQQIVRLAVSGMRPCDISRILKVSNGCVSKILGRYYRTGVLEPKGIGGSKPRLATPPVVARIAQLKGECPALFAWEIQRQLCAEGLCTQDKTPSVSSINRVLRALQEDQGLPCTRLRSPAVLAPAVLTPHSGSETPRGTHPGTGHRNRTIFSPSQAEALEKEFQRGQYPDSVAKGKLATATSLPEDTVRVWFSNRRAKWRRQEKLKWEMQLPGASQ
# [25] = molecular target: T5, PAX4 (Homo sapiens, UniProt O43316 9-242)
# T5 sequence: T4 sequence with K192R
# [26] = molecular target: ALX1 (Homo sapiens, UniProt Q15699 118-204, L144V)
# [27] = molecular target: T6, PAX4 (Homo sapiens, UniProt O43316 9-242, R200Q)
# T6 sequence: T4 sequence with K192Q
# [28] = molecular target: ALX1 (Homo sapiens, UniProt Q15699 118-204, L144R)
# [29] = molecular target: T7, PAX4 (Homo sapiens, UniProt O43316 9-242, F177V)
# T7 sequence: T4 sequence with F169V, K192R
# [30] = molecular target: T8, PAX4 (Homo sapiens, UniProt O43316 9-242, F177Y)
# T8 sequence: T4 sequence with F169Y, K192R
# [31] = molecular target: T9, PAX4 (Homo sapiens, UniProt O43316 9-242, R227W)
# T9 sequence: T4 sequence with K192R, R219W
# [32] = molecular target: ALX1 (Homo sapiens, UniProt Q15699 118-204)
# Sequence of ALX1 (Homo sapiens, UniProt Q15699 118-204) (Q15699 118-204): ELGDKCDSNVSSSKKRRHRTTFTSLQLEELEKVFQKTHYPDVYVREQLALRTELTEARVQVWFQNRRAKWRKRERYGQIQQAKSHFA
# Sequence of HOXB4 (Homo sapiens, UniProt P17483 148-234) (P17483 148-234): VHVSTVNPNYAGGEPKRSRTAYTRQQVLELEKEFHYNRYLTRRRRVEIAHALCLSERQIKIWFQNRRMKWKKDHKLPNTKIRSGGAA
# Sequence of HOXB4 (Homo sapiens, UniProt P17483 148-234, V174I) (P17483 148-234 V174I): as the sequence (P17483 148-234) above, with V27I counted along it
# Sequence of HOXA7 (Homo sapiens, UniProt P31268 116-202) (P31268 116-202): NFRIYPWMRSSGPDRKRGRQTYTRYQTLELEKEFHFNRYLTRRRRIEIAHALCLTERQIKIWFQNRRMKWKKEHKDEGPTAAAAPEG
# Sequence of VAX1 (Homo sapiens, UniProt Q5SQQ9 86-172) (Q5SQQ9 86-172): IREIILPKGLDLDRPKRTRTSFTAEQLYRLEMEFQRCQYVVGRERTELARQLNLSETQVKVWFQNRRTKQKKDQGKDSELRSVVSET
# Sequence of VAX1 (Homo sapiens, UniProt Q5SQQ9 86-172, K157R) (Q5SQQ9 86-172 K157R): as the sequence (Q5SQQ9 86-172) above, with K72R counted along it
# Sequence of HOXA4 (Homo sapiens, UniProt Q00056 201-287) (Q00056 201-287): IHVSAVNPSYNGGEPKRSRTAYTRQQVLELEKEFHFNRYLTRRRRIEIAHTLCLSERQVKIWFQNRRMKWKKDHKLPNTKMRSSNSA
# Sequence of VAX1 (Homo sapiens, UniProt Q5SQQ9 86-172, T142I) (Q5SQQ9 86-172 T142I): as the sequence (Q5SQQ9 86-172) above, with T57I counted along it
# Sequence of HOXA7 (Homo sapiens, UniProt P31268 116-202, W177C) (P31268 116-202 W177C): as the sequence (P31268 116-202) above, with W62C counted along it
# Sequence of HOXA4 (Homo sapiens, UniProt Q00056 201-287, W262F) (Q00056 201-287 W262F): as the sequence (Q00056 201-287) above, with W62F counted along it
# Sequence of HOXA2 (Homo sapiens, UniProt O43364 129-215, R185T) (O43364 129-215 R185T): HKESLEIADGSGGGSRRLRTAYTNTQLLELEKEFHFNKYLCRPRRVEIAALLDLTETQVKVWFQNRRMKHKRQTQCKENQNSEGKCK
# Sequence of HOXB6 (Homo sapiens, UniProt P17509 132-218, K202E) (P17509 132-218 K202E): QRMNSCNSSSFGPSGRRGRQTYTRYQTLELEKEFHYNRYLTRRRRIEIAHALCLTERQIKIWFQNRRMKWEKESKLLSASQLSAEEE
# Sequence of HOXA2 (Homo sapiens, UniProt O43364 129-215, R185K) (O43364 129-215 R185K): as the sequence (O43364 129-215 R185T) above, with T57K counted along it
# Sequence of HOXB6 (Homo sapiens, UniProt P17509 132-218) (P17509 132-218): as the sequence (P17509 132-218 K202E) above, with E71K counted along it
# Sequence of HOXA2 (Homo sapiens, UniProt O43364 129-215, Y150S) (O43364 129-215 Y150S): as the sequence (O43364 129-215 R185T) above, with Y22S, T57R counted along it
# Sequence of HOXA2 (Homo sapiens, UniProt O43364 129-215) (O43364 129-215): as the sequence (O43364 129-215 R185T) above, with T57R counted along it
# Sequence of HOXA4 (Homo sapiens, UniProt Q00056 201-287, R217L) (Q00056 201-287 R217L): as the sequence (Q00056 201-287) above, with R17L counted along it
# Sequence of HOXA4 (Homo sapiens, UniProt Q00056 201-287, W262R) (Q00056 201-287 W262R): as the sequence (Q00056 201-287) above, with W62R counted along it
# Sequence of ALX1 (Homo sapiens, UniProt Q15699 118-204, L144V) (Q15699 118-204 L144V): as the sequence (Q15699 118-204) above, with L27V counted along it
# Sequence of ALX1 (Homo sapiens, UniProt Q15699 118-204, L144R) (Q15699 118-204 L144R): as the sequence (Q15699 118-204) above, with L27R counted along it
# Sequence of PRRX1 (Homo sapiens, UniProt P54821 80-166, F113S) (P54821 80-166 F113S): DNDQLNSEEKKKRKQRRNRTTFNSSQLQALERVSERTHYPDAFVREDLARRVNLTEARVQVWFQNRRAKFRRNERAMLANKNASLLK
# Sequence of HOXC10 (Q9NYD6 254-340 K271E): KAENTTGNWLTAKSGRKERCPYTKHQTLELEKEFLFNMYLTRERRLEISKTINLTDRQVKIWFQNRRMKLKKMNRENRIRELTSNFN
# Sequence of PRRX1 (Homo sapiens, UniProt P54821 80-166) (P54821 80-166): as the sequence (P54821 80-166 F113S) above, with S34F counted along it
sequence,measurement,setting,value
GTTAATGA,binding signal,[1],"13.3 upbm affinity estimate (log intensity, higher = more binding, comparable within an allelic series)"
same,binding signal,[2],"11.9 upbm affinity estimate (log intensity, higher = more binding, comparable within an allelic series)"
same,binding signal,[3],"10.7 upbm affinity estimate (log intensity, higher = more binding, comparable within an allelic series)"
same,binding signal,[4],"12.6 upbm affinity estimate (log intensity, higher = more binding, comparable within an allelic series)"
same,binding signal,[5],"11.3 upbm affinity estimate (log intensity, higher = more binding, comparable within an allelic series)"
same,binding signal,[6],"11.9 upbm affinity estimate (log intensity, higher = more binding, comparable within an allelic series)"
same,binding signal,[7],"9.94 upbm affinity estimate (log intensity, higher = more binding, comparable within an allelic series)"
same,binding signal,[8],"13.1 upbm affinity estimate (log intensity, higher = more binding, comparable within an allelic series)"
same,binding signal,[9],"12.7 upbm affinity estimate (log intensity, higher = more binding, comparable within an allelic series)"
same,binding signal,[10],"14 upbm affinity estimate (log intensity, higher = more binding, comparable within an allelic series)"
same,binding signal,[11],"13.5 upbm affinity estimate (log intensity, higher = more binding, comparable within an allelic series)"
same,binding signal,[12],"14.1 upbm affinity estimate (log intensity, higher = more binding, comparable within an allelic series)"
same,binding signal,[13],"11.9 upbm affinity estimate (log intensity, higher = more binding, comparable within an allelic series)"
same,binding signal,[14],"13.5 upbm affinity estimate (log intensity, higher = more binding, comparable within an allelic series)"
same,binding signal,[15],"13.4 upbm affinity estimate (log intensity, higher = more binding, comparable within an allelic series)"
same,binding signal,[16],"10.9 upbm affinity estimate (log intensity, higher = more binding, comparable within an allelic series)"
same,binding signal,[17],"8.79 upbm affinity estimate (log intensity, higher = more binding, comparable within an allelic series)"
same,binding signal,[18],"12.3 upbm affinity estimate (log intensity, higher = more binding, comparable within an allelic series)"
same,binding signal,[19],"12.8 upbm affinity estimate (log intensity, higher = more binding, comparable within an allelic series)"
same,binding signal,[20],"13.3 upbm affinity estimate (log intensity, higher = more binding, comparable within an allelic series)"
same,binding signal,[21],"11.8 upbm affinity estimate (log intensity, higher = more binding, comparable within an allelic series)"
CCTCATTA,binding signal,[1],"13.1 upbm affinity estimate (log intensity, higher = more binding, comparable within an allelic series)"
same,binding signal,[2],"11.6 upbm affinity estimate (log intensity, higher = more binding, comparable within an allelic series)"
same,binding signal,[3],"10.5 upbm affinity estimate (log intensity, higher = more binding, comparable within an allelic series)"
same,binding signal,[4],"12.5 upbm affinity estimate (log intensity, higher = more binding, comparable within an allelic series)"
same,binding signal,[22],"10.7 upbm affinity estimate (log intensity, higher = more binding, comparable within an allelic series)"
same,binding signal,[6],"11.8 upbm affinity estimate (log intensity, higher = more binding, comparable within an allelic series)"
same,binding signal,[8],"13.1 upbm affinity estimate (log intensity, higher = more binding, comparable within an allelic series)"
same,binding signal,[9],"12.1 upbm affinity estimate (log intensity, higher = more binding, comparable within an allelic series)"
same,binding signal,[10],"13.7 upbm affinity estimate (log intensity, higher = more binding, comparable within an allelic series)"
same,binding signal,[11],"13.4 upbm affinity estimate (log intensity, higher = more binding, comparable within an allelic series)"
same,binding signal,[12],"13.8 upbm affinity estimate (log intensity, higher = more binding, comparable within an allelic series)"
same,binding signal,[14],"13.6 upbm affinity estimate (log intensity, higher = more binding, comparable within an allelic series)"
same,binding signal,[15],"13.3 upbm affinity estimate (log intensity, higher = more binding, comparable within an allelic series)"
same,binding signal,[16],"10.7 upbm affinity estimate (log intensity, higher = more binding, comparable within an allelic series)"
same,binding signal,[18],"11.5 upbm affinity estimate (log intensity, higher = more binding, comparable within an allelic series)"
same,binding signal,[23],"13.2 upbm affinity estimate (log intensity, higher = more binding, comparable within an allelic series)"
same,binding signal,[19],"12.8 upbm affinity estimate (log intensity, higher = more binding, comparable within an allelic series)"
same,binding signal,[20],"13.4 upbm affinity estimate (log intensity, higher = more binding, comparable within an allelic series)"
GTGGGGGA,binding signal,[1],"7.95 upbm affinity estimate (log intensity, higher = more binding, comparable within an allelic series)"
same,binding signal,[5],"8.47 upbm affinity estimate (log intensity, higher = more binding, comparable within an allelic series)"
same,binding signal,[24],"9.34 upbm affinity estimate (log intensity, higher = more binding, comparable within an allelic series)"
same,binding signal,[25],"9.25 upbm affinity estimate (log intensity, higher = more binding, comparable within an allelic series)"
same,binding signal,[7],"9.05 upbm affinity estimate (log intensity, higher = more binding, comparable within an allelic series)"
same,binding signal,[10],"7.59 upbm affinity estimate (log intensity, higher = more binding, comparable within an allelic series)"
same,binding signal,[26],"6.51 upbm affinity estimate (log intensity, higher = more binding, comparable within an allelic series)"
same,binding signal,[27],"9.37 upbm affinity estimate (log intensity, higher = more binding, comparable within an allelic series)"
same,binding signal,[28],"6.24 upbm affinity estimate (log intensity, higher = more binding, comparable within an allelic series)"
same,binding signal,[29],"9.35 upbm affinity estimate (log intensity, higher = more binding, comparable within an allelic series)"
same,binding signal,[30],"9.43 upbm affinity estimate (log intensity, higher = more binding, comparable within an allelic series)"
same,binding signal,[31],"9.48 upbm affinity estimate (log intensity, higher = more binding, comparable within an allelic series)"
same,binding signal,[17],"8.55 upbm affinity estimate (log intensity, higher = more binding, comparable within an allelic series)"
same,binding signal,[32],"6.29 upbm affinity estimate (log intensity, higher = more binding, comparable within an allelic series)"
same,binding signal,[21],"9.14 upbm affinity estimate (log intensity, higher = more binding, comparable within an allelic series)"
